Experimental data taken from the supplement of paper PMC10646978.
± gives the standard deviation.

Key:
Conditions in all cases: modulator concentration 10 µM
[1] = system: RAW-Dual (murine macrophage reporter line); test: NF-kB reporter (SEAP) activity fold change vs agonist alone; higher = enhanced NF-kB activity
Summary of the method: (§1)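 Compound reached 10 μM final in each well by pin transfer, onto RAW-Dual murine macrophage reporter cells seeded at 50 000 per well in 384-well plates. After 1 hour at 37 °C, the cells were stimulated overnight with a PRR agonist. SEAP in the supernatant was read with QUANTI-Blue at 620 nm absorbance for NF-κB, and Lucia luciferase was read with QUANTI-Luc luminescence for IRF. Each signal was turned into fold change against the mean agonist-only control on the same plate, and two replicate plates were averaged with propagated errors.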

[2] = system: RAW-Dual (murine macrophage reporter line); test: IRF reporter (Lucia luciferase) activity fold change vs agonist alone; higher = enhanced IRF activity
Summary of the method: as §1

[3] = system: RAW-Dual (murine macrophage reporter line); test: viability score (confluency relative to resting cells, overnight) (fraction); higher = more viable, active = viable (0.7 or more)
Summary of the method: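 A compound met the cutoff when both of two confluency masks exceeded 70% of resting cells. Those masks were made with IncuCyte software from IncuCyte images of RAW-Dual macrophages treated overnight at 10 μM final. This is the basis of the viability score, which is confluency relative to resting cells.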

[4] = agonist: CpG ODN 1826 0.5 ug/mL

Compound | NF-kB reporter [1, 4] | NF-kB reporter ([1]; agonist: LPS 0.1 ug/mL) | NF-kB reporter ([1]; agonist: MPLA […]) | IRF reporter ([2]; agonist: 3'3'-cGAMP 10 ug/mL) | IRF reporter ([2]; agonist: LPS 0.1 ug/mL) | IRF reporter ([2]; agonist: MPLA […]) | viability score [3]
O=C(Nc1ccc(Br)cc1)c1cccc(S(=O)(=O)NC2CCCCC2)c1 | 0.746 ± 0.057 | 0.846 ± 0.076 | 1.24 ± 0.035 | 0.527 ± 0.019 | 1.04 ± 0.14 | 1 ± 0.17 | 0.983 (active)
COc1ccc(Br)cc1C(=O)Nc1cc(C(F)(F)F)cc(C(F)(F)F)c1 | 1.2 ± 0.11 | 0.99 ± 0.096 | 1.01 ± 0.044 | 0.982 ± 0.036 | 0.991 ± 0.07 | 1.05 ± 0.14 | 0.999 (active)
OCCCNCC(O)Cn1c2ccc(Br)cc2c2cc(Br)ccc21 (centres undefined) | 0.661 ± 0.043 | 0.653 ± 0.057 | 1.75 ± 0.049 | 0.626 ± 0.046 | 1.19 ± 0.073 | 1.91 ± 0.18 | 0.108 (inactive)
COc1ccc(C(=O)NCCOc2cc(C)cc(C)c2)cc1OC | 1.48 ± 0.12 | 1 ± 0.056 | 0.827 ± 0.062 | 1.02 ± 0.045 | 1.42 ± 0.19 | 1.03 ± 0.21 | 1.01 (active)
CNCCC(Oc1ccc(C(F)(F)F)cc1)c1ccccc1.Cl (centres undefined) | 0.766 ± 0.072 | 0.848 ± 0.087 | 1.33 ± 0.19 | 1.04 ± 0.13 | 0.972 ± 0.056 | 0.9 ± 0.19 | 0.379 (inactive)
CN1C(C(=O)Nc2ccccn2)=C(O)c2sc(Cl)cc2S1(=O)=O | 0.744 ± 0.047 | 0.896 ± 0.094 | 1.08 ± 0.11 | 0.955 ± 0.043 | 1.43 ± 0.22 | 1.72 ± 0.59 | 0.967 (active)
CN1CCN(c2ccc(-c3cccc(NC(=O)c4ccc5ccccc5c4)c3)nn2)CC1 | 0.162 ± 0.0099 | 0.745 ± 0.15 | 0.301 ± 0.11 | 0.664 ± 0.041 | 1.88 ± 0.75 | 1.85 ± 0.26 | 0.171 (inactive)
CCOc1nc2cccc(C(=O)OC(C)OC(=O)OC3CCCCC3)c2n1Cc1ccc(-c2ccccc2-c2nnn[nH]2)cc1 (centres undefined) | 0.672 ± 0.089 | 0.762 ± 0.062 | 0.976 ± 0.092 | 1.1 ± 0.051 | 1.31 ± 0.089 | 1.47 ± 0.13 | 1.02 (active)
COc1ccc(OC2CCN(C(=O)C3CCOC3)C2)nn1 (centres undefined) | 0.955 ± 0.12 | 1.04 ± 0.1 | 0.949 ± 0.11 | 1 ± 0.083 | 1.12 ± 0.072 | 1.23 ± 0.14 | 0.999 (active)
CC(C)c1nc(CN(C)C(=O)N[C@H](C(=O)N[C@@H](Cc2ccccc2)C[C@H](O)[C@H](Cc2ccccc2)NC(=O)OCc2cncs2)C(C)C)cs1 | 0.57 ± 0.047 | 0.468 ± 0.036 | 0.8 ± 0.053 | 1.04 ± 0.14 | 0.993 ± 0.049 | 0.92 ± 0.096 | 1 (active)
COc1c(OC)c2occc2c2oc(=O)ccc12 | 1.14 ± 0.32 | 0.86 ± 0.083 | 0.941 ± 0.059 | 0.551 ± 0.018 | 0.586 ± 0.17 | 0.67 ± 0.07 | 0.968 (active)
Cc1cccc(Oc2ccc(NC(=O)c3ccco3)cc2)c1 | 0.777 ± 0.18 | 0.981 ± 0.081 | 1 ± 0.095 | 0.516 ± 0.037 | 1.07 ± 0.24 | 1.27 ± 0.14 | 0.97 (active)
Cl.Cl.O=C(O)COCCN1CCN([C@H](c2ccccc2)c2ccc(Cl)cc2)CC1 | 1.07 ± 0.082 | 1.06 ± 0.052 | 1.01 ± 0.047 | 0.94 ± 0.057 | 0.905 ± 0.035 | 0.97 ± 0.13 | 1 (active)
CN(C)S(=O)(=O)N1CCC(CNC(=O)NC2CCCC2)CC1 | 0.963 ± 0.098 | 1.09 ± 0.098 | 0.818 ± 0.11 | 0.958 ± 0.1 | 1.04 ± 0.062 | 0.874 ± 0.31 | 1 (active)
O=C(CC1Sc2ccccc2NC1=O)Nc1ccccc1Cl (centres undefined) | 1 ± 0.079 | 0.989 ± 0.067 | 1.01 ± 0.036 | 1.15 ± 0.21 | 1.04 ± 0.043 | 1.04 ± 0.15 | 1 (active)
Cl.Cn1cc(C(=O)[C@@H]2CCc3nc[nH]c3C2)c2ccccc21 | 0.806 ± 0.078 | 0.83 ± 0.11 | 0.878 ± 0.027 | 0.906 ± 0.056 | 0.973 ± 0.11 | 1.01 ± 0.078 | 0.997 (active)
Cc1ccc(N2CC(C(=O)NCC3CCCO3)CC2=O)cc1 (centres undefined) | 1.02 ± 0.082 | 0.97 ± 0.099 | 1.03 ± 0.037 | 1.03 ± 0.22 | 1.05 ± 0.051 | 1.17 ± 0.076 | 1 (active)
Cc1ccc(NC(=O)c2ccccc2Oc2ccccc2)cc1 | 0.689 ± 0.055 | 1.1 ± 0.097 | 1.24 ± 0.059 | 0.881 ± 0.08 | 1.09 ± 0.14 | 1.76 ± 0.41 | 1 (active)
Cc1ncn(CC(=O)N2CC(Oc3cccc(C(F)(F)F)n3)C2)c(=O)c1C | 0.986 ± 0.059 | 1.09 ± 0.086 | 0.9 ± 0.08 | 0.83 ± 0.12 | 1.21 ± 0.086 | 1.25 ± 0.097 | 1 (active)
CN(Cc1cnc2nc(N)nc(N)c2n1)c1ccc(C(=O)NC(CCC(=O)O)C(=O)O)cc1 (centres undefined) [Prestw-373] | 0.987 ± 0.24 | 0.701 ± 0.04 | 0.87 ± 0.072 | 0.614 ± 0.037 | 1.16 ± 0.19 | 1.01 ± 0.13 | 0.791 (active)
COCCn1c(C)cc(C(=O)CSc2ncnc3sc4c(c23)CCC4)c1C | 0.991 ± 0.067 | 1.11 ± 0.12 | 1.02 ± 0.079 | 1.04 ± 0.036 | 1.43 ± 0.12 | 1.16 ± 0.12 | 0.994 (active)
CNC(CC(=O)O)C(=O)O (centres undefined) | 0.986 ± 0.073 | 1.08 ± 0.073 | 0.978 ± 0.028 | 0.943 ± 0.054 | 0.942 ± 0.094 | 0.948 ± 0.078 | 1 (active)
CCN1CC(CCN2CCOCC2)C(c2ccccc2)(c2ccccc2)C1=O (centres undefined) | 1.18 ± 0.32 | 1.04 ± 0.072 | 1.05 ± 0.067 | 0.874 ± 0.03 | 1.28 ± 0.14 | 1.29 ± 0.24 | 1.01 (active)
O=C(CCCn1nc(-c2ccc(F)cc2)ccc1=O)Nc1ccc(C(F)(F)F)cc1 | 0.89 ± 0.097 | 0.97 ± 0.055 | 1.05 ± 0.038 | 0.346 ± 0.038 | 1.01 ± 0.041 | 0.748 ± 0.15 | 0.99 (active)
COC(=O)C(CCSC)NC(=O)c1cc(OC)c(OC)c(OC)c1 (centres undefined) | 1.08 ± 0.18 | 1.09 ± 0.096 | 1.1 ± 0.14 | 1.02 ± 0.031 | 0.923 ± 0.089 | 1.07 ± 0.12 | 0.712 (active)
CCN(CC)c1ccc2cc(-c3nnc(NCc4ccc(F)cc4)s3)c(=O)oc2c1 | 1.08 ± 0.085 | 0.955 ± 0.059 | 0.906 ± 0.055 | 0.941 ± 0.035 | 1.08 ± 0.13 | 0.981 ± 0.085 | 1.01 (active)
COC(CNC(=O)COc1cccc2c1OC(C)(C)C2)c1ccc(Cl)s1 (centres undefined) | 0.539 ± 0.028 | 1.19 ± 0.1 | 0.998 ± 0.043 | 0.873 ± 0.046 | 0.883 ± 0.06 | 1.14 ± 0.34 | 0.939 (active)
